# Data as given in PubChem BioAssay AID743150 (Broad Institute, 2013).
# Results with a measured potency or affinity are listed apart. The source made the active and inactive calls. How the calls were made is not given here.
# Experiment: cytotoxicity in OVCAR4 cells, dose response, cytotoxicity control for PAX8 inhibitor project, cell-based, plate reader, dry powder, SA11 (AID 743150)
# Details: series mostly up to 35 µM
row,Structure (SMILES),outcome
1,O=C1/C(=C/c2cccc(Br)c2)SC(=S)N1CCC(=O)N(CCO)c1ccccc1,inactive
2,O=C1/C(=C/c2ccccc2F)SC(=S)N1CC(=O)N1CCCCC1c1cccnc1 (stereo unspecified),inactive
3,COc1cccc(C#Cc2ccc([C@@H]3[C@@H](C#N)N(C(=O)C4CCCCC4)[C@@H]3CO)cc2)c1,inactive
4,C[C@H](CO)N1C[C@H](C)[C@@H](CN(C)Cc2ccc(-c3ccccc3)cc2)Oc2ccc(NS(=O)(=O)c3ccccc3)cc2CC1=O,inactive
5,C[C@H](CO)N1C[C@H](C)[C@@H](CN(C)S(=O)(=O)c2ccc(-c3ccccc3)cc2)OCc2cn(nn2)CCCC1=O,inactive
6,Cc1ccc(S(=O)(=O)Nc2ccc3c(c2)C(=O)N([C@@H](C)CO)C[C@H](C)[C@@H](CN(C)C(=O)Nc2cccc4ccccc24)OCCCC[C@@H](C)O3)cc1,inactive
7,N#C[C@H]1[C@H](c2ccc(C#CC3CCCC3)cc2)[C@@H](CO)N1C(=O)Nc1ccc(F)cc1,inactive
8,COc1cccc(C#Cc2ccc([C@@H]3[C@@H](C#N)N(C(=O)C4CCCCC4)[C@H]3CO)cc2)c1,inactive
9,Cc1ccccc1OCC(=O)Nc1cccc(C(=O)O)c1,inactive
10,CC(=O)N1CCOc2ccc(S(=O)(=O)N3CCN(c4cccc(C(F)(F)F)c4)CC3)cc21,inactive
11,CC1(C)CC(=O)c2sc(NC(=O)CCS(=O)(=O)c3ccccc3)nc2C1,inactive
12,CCCC#Cc1ccc([C@H]2[C@@H](C#N)N(C(=O)C3CCCCC3)[C@H]2CO)cc1,inactive
13,N#C[C@H]1[C@@H](c2ccc(C#Cc3cccc(F)c3)cc2)[C@@H](CO)N1C(=O)C1CCCC1,inactive
14,N#C[C@H]1[C@@H](c2ccc(C3=CCCC3)cc2)[C@@H](CO)N1C(=O)NC1CCCCC1,inactive
15,CCCn1c(C)cc(C(=O)CN2C(=O)c3ccccc3S2(=O)=O)c1C,inactive
16,COc1cccc(C#Cc2ccc([C@@H]3[C@@H](C#N)N(C(=O)C4CCCC4)[C@@H]3CO)cc2)c1,inactive

row,Structure (SMILES),outcome
1,C[C@H](CO)N1C[C@H](C)[C@@H](CN(C)Cc2ccc(-c3ccccc3)cc2)Oc2ccc(NC(=O)C3CC3)cc2CC1=O,inactive
2,COc1ccc(S(=O)(=O)Nc2ccc3c(c2)CC(=O)N([C@@H](C)CO)C[C@@H](C)[C@@H](CN(C)Cc2ccc(-c4ccccc4)cc2)O3)cc1,inactive
3,C[C@H]1CN([C@@H](C)CO)C(=O)CCCn2nncc2CO[C@@H]1CN(C)C(=O)Nc1ccc(-c2cccs2)cc1,inactive
4,O=C(Nc1ccc(OCC(F)(F)C(F)F)c(C(F)(F)F)c1)c1ccccc1O,inactive
5,COCC(=O)N1[C@H](CO)[C@H](c2ccc(-c3cccnc3)cc2)[C@@H]1C#N,inactive
6,C[C@@H]1CN([C@H](C)CO)C(=O)CCCn2cc(nn2)CO[C@H]1CN(C)C(=O)Nc1ccc(-c2cccs2)cc1,inactive
7,CCc1ccc(/C=C2\SC(=S)N(CCCC(=O)N(CCO)c3ccccc3)C2=O)cc1,inactive
8,N#C[C@H]1N[C@H](CO)[C@@H]1c1ccc(C#Cc2ccccc2F)cc1,inactive
9,COc1ccccc1C#Cc1ccc([C@@H]2[C@@H](C#N)N(C(=O)C3CCCCC3)[C@H]2CO)cc1,inactive
10,O=C(C[C@@H]1C[C@H]2c3cc(NS(=O)(=O)c4ccc(F)cc4)ccc3O[C@H]2[C@H](CO)O1)NCc1ccc(Cl)cc1,inactive
11,O=C(CN1C(=O)c2ccccc2S1(=O)=O)c1ccc(Cl)cc1Cl,inactive
12,COc1cccc(C#Cc2ccc([C@H]3[C@@H](C#N)N(C(=O)c4ccccn4)[C@@H]3CO)cc2)c1,inactive
13,Cc1nc2sc(C(c3ccco3)N3CCN(C(c4ccccc4)c4ccccc4)CC3)c(O)n2n1 (stereo unspecified),inactive
14,CCCC#Cc1ccc([C@@H]2[C@@H](C#N)N(S(=O)(=O)c3cccc(F)c3)[C@H]2CO)cc1,inactive
15,C[C@H](CO)N1C[C@H](C)[C@@H](CN(C)Cc2ccc(C(F)(F)F)cc2)Oc2ccc(NS(=O)(=O)c3ccc(Cl)cc3)cc2CC1=O,inactive
